# PubChem BioAssay
# Several values for one entry are separate records, joined by “and”; a condition that tells them apart may be missing. Identical values can stand only once. Records with an inconclusive call do not appear. Activity calls are given as the source filed them.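 Rule for the calls, unless noted: active = z-score of at least 1.8 in each of two replicates, scored against plate mean and spread of sample wells; inactive = the rest.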
# Tests used:
# [1] = stimulators of nuclear beta-catenin in C2C12, primary screen, imaging, WNT3A-conditioned medium, mouse C2C12, NPC library (AID 1117326; in the data active = nuclear beta-catenin stimulation mostly above about 4.2%, no sharp cut-off; inactive = mostly below about 10%; note: reference of the scale not given here); conditions: stronger effect = higher value
# [2] = stimulators of insulin release from INS-1E, primary screen, cell-based, 5 mM glucose, NPC library (AID 1117329;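 active = compound raises insulin release from rat beta cells at 5 mM glucose, no numeric limit stated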; note: reference of the scale not given here); conditions: rat INS-1E insulin secretion, at 10 µM, stronger effect = higher value
# [3] = growth inhibition of GSK3B-pretreated HCT116 cells – cell-based, CellTiter-Glo, 0.2 to 20 µM (AID 1117336;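 active = compounds lowering colon cancer cell viability after pretreatment blocking the GSK3B kinase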); conditions: HCT116 viability after GSK3B inhibitor, at 20 µM, stronger effect = higher value
# [4] = inhibition of endothelial tube formation, primary screen, imaging, VEGF stimulated, CD31 staining, tube area, NPC library (AID 1117340;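 active = compound that reduces growth-factor-driven endothelial tube area in a mixed cell culture, no cutoff stated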); conditions: VEGF-stimulated ADSC/ECFC co-culture, at 10 µM, stronger effect = higher value
# [5] = glucagon-like peptide 1 release enhancers, primary assay, NCI-H716 cell line, NPC library (AID 1117341;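 active = compound raises GLP1 secretion from the human gut endocrine cells, with no numeric limit stated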; note: reference of the scale not given here); conditions: NCI-H716 cells, at 10 µM, stronger effect = higher value
# [6] = HCT116 colon cancer cell growth inhibition, primary screen, CellTiter-Glo luminescence, NPC library (AID 1117342;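 active = compounds that lower survival of HCT116 colon cancer cells in the luminescence readout, no numeric limit stated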); conditions: at 20 µM (top of the series)
# [7] = CellTiter-Glo luminescent readout of SW480 viability loss, NPC library primary (AID 1117343;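 active = compounds that lower viability of the colon cancer cells in the luminescence readout, with no numeric limit stated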); conditions: CellTiter-Glo luminescence; at 20 µM (top of the series) unless noted
# [8] = decreased DLD-1 cellular survival, CellTiter-Glo luminescent readout, NPC compound collection, primary HTS (AID 1117346;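 active = compounds that lower survival of DLD-1 colon cancer cells in the luminescence readout, no cutoff given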); conditions: DLD-1 viability, CellTiter-Glo luminescence; at 20 µM (top of the series)
# [9] = system: Aerobactin synthetase IucA (Klebsiella pneumoniae); assay: IucA aerobactin synthetase inhibitors, biochemical, Tocris library, absorbance (AID 1345561; call rule not given here;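 note: 100% = enzyme without compound and 0% = no enzyme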); conditions: purified IucA enzyme assay, absorbance (OD) read-out; stronger effect = lower value;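 tested at 8 µM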
# [10] = sensitizers of A549 cells to miR-34 induction, primary screen, imaging, A549 dox-inducible miR-34, nuclei and caspase counts (AID 1347080;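 active = compounds whose cell count with miR-34 switched on is under 0.7 times the count with it off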); conditions: A549 miR-34 inducible, Hoechst nuclei count, 48 h
# [11] = viability rescue of complex I mutant cybrids, primary screen, cell-based, galactose medium, ATP luminescence (AID 1645843); conditions: complex I mutant cybrid cells, 72 h, stronger effect = higher value;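 note: positive z means more ATP and so rescue of galactose-driven cybrid death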
# [12] = liver-stage malaria parasite growth inhibition, primary screen, cell-based, HepG2, luciferase luminescence, HepG2 viability (AID 624349; in the data active = parasite load remaining mostly below about 12%, no sharp cut-off; inactive = mostly above about 10%;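 note: 100% = mean of DMSO negative control wells on the same plate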); conditions: P. berghei liver stage in HepG2, luciferase luminescence, concentration not given here; parasite load remaining: stronger effect = lower value; viability: measured here: HepG2 viability without parasites
# [13] = survival rescue of mitochondrial mutant cells in low glucose, primary screen, MELAS cybrids, Rieske KO mouse fibroblasts, CellTiter-Glo (AID 1508586;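 active = mean z-score across replicates of 1.96 or higher in either the MELAS or the Rieske mutant cell line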;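 note: z relative to plate mean and SD of compound and empty wells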)
# [14] = growth inhibition of DIPG glioma cells, dose response, cell-based, SU-DIPG-XVII, MIPE5.0, CellTiter-Glo, qHTS (AID 1347060; cut-off not given, nearly all actives have AC50 up to about 26 µM;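 note: cells exposed to compound for 48 hours before viability readout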); conditions: SU-DIPG-XVII viability, CellTiter-Glo ATP luminescence
# [15] = growth inhibition of DIPG glioma cells, dose response, cell-based, JHH-DIPG-1, MIPE4.0, CellTiter-Glo, qHTS (AID 1347062; cut-off not given, nearly all actives have AC50 up to about 27 µM;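 note: cells exposed to compound for two days before readout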); conditions: JHH-DIPG-1 viability, CellTiter-Glo ATP luminescence
# [16] = SU-DIPG-XXV glioma cell viability, MIPE5.0 library, qHTS (AID 1347068; cut-off not given, nearly all actives have IC50 up to about 30 µM;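 for IC50: cells exposed to compound for 48 hours before viability readout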)
# [17] = molecular target: NAD(+) hydrolase SARM1 (Homo sapiens) (UniProt Q6SZW1); assay: SARM1 TIR NADase inhibitors, cell lysate, NAD-Glo luminescence (AID 1508614;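 active = compound whose remaining NAD level is above about 45 nM, limit read from the data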;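 note: higher remaining NAD means stronger inhibition of SARM1 NADase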); conditions: SAM-TIR HEK293T lysate NADase, at 1 µM, stronger effect = higher value
# Chain of NAD(+) hydrolase SARM1 (Homo sapiens) (Q6SZW1 whole entry, looked up): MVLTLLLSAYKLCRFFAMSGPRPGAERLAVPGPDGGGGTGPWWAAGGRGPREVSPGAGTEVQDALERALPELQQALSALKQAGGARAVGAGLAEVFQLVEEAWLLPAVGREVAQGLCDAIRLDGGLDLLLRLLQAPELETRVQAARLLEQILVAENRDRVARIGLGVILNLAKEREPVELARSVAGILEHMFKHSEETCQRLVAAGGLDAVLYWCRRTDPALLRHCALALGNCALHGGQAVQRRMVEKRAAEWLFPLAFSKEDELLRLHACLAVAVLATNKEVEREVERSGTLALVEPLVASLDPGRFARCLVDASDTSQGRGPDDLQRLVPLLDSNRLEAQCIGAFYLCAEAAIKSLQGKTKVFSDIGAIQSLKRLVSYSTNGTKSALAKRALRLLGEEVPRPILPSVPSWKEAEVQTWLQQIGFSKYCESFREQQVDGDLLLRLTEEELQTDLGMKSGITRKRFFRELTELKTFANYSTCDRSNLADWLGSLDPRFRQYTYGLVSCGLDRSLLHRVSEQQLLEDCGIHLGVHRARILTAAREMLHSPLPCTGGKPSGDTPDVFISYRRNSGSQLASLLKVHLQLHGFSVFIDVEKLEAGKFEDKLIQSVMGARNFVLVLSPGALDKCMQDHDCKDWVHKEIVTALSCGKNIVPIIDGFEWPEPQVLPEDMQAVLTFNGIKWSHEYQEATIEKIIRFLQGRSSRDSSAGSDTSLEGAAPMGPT
# [18] = stronger effect = lower value, cell number ratio, induced over uninduced
# [19] = measured here: relative caspase fold change +Dox/-Dox
# [20] = measured here: total cells with miR-34 induction, stronger effect = lower value
# [21] = measured here: total cells without miR-34 induction
# [22] = MELAS cybrid survival, CellTiter-Glo 48 h, stronger effect = higher value
# [23] = Rieske KO mouse fibroblast survival, CellTiter-Glo 72 h
smiles,measurement,setting,value
CC(C)OC(=O)c1cc2c(OCC(O)CNC(C)(C)C)cccc2[nH]1 (stereo not given),nuclear beta-catenin stimulation,[1]; at 10 µM,0.4% (inactive)
same,nuclear beta-catenin stimulation,"[1]; stimulation, at 2 µM",5.8%
same,insulin secretion stimulation,[2],13.3% (inactive)
same,viability decrease,[3],9.2% (inactive)
same,tube area decrease,[4],1.9% (inactive)
same,GLP1 secretion stimulation,[5],4.8% (inactive)
same,inhibition of viability,[6],40.5% (active)
same,viability decrease (inhibition),[7],58.6% (active)
same,viability decrease (inhibition),[8],7.6% (inactive)
same,remaining activity,[9],116% (inactive)
same,fold change,[10]; [18],0.915 (inactive)
same,fold change,[10]; [19],0.769
same,cell count,[10]; [20],9290
same,cell count,[10]; [21],10200
same,z-score,[11],-0.48 (inactive)
O=C(O)Cn1c(C(=O)Nc2nc(-c3ccccc3Cl)cs2)cc2ccccc21,nuclear beta-catenin stimulation,[1]; at 10 µM,0.7% (inactive)
same,nuclear beta-catenin stimulation,"[1]; stimulation, at 2 µM",-0.5%
same,insulin secretion stimulation,[2],0.05% (inactive)
same,viability decrease,[3],104% (active)
same,tube area decrease,[4],47.9% (active)
same,GLP1 secretion stimulation,[5],5.4% (inactive)
same,inhibition of viability,[6],72.1% (active)
same,viability decrease (inhibition),[7],102% (active)
same,viability decrease (inhibition),[8],60.6% (active)
same,remaining activity,[9],99.8% (inactive)
same,fold change,[10]; [18],0.989 (inactive)
same,fold change,[10]; [19],1.35
same,cell count,[10]; [20],8300
same,cell count,[10]; [21],8400
same,z-score,[11],1.2 (inactive)
OCC(CO)N[C@H]1C[C@](O)(CO)[C@@H](O)[C@H](O)[C@H]1O,nuclear beta-catenin stimulation,[1]; at 10 µM,3.1% (inactive)
same,nuclear beta-catenin stimulation,"[1]; stimulation, at 2 µM",5.1%
same,insulin secretion stimulation,[2],-1.5% (inactive)
same,viability decrease,[3],-12.8% (inactive)
same,tube area decrease,[4],7.6% (inactive)
same,GLP1 secretion stimulation,[5],1.9% (inactive)
same,inhibition of viability,[6],5.5% (inactive)
same,viability decrease (inhibition),[7],27.3% (inactive)
same,viability decrease (inhibition),[8],1.55% (inactive)
same,remaining activity,[9],123% (inactive)
same,fold change,[10]; [18],0.876 (inactive)
same,fold change,[10]; [19],1.87
same,cell count,[10]; [20],8920
same,cell count,[10]; [21],10200
same,z-score,[11],0.245 (inactive)
CCN1CCC[C@H]1CNC(=O)c1c(OC)ccc(Br)c1OC,parasite load remaining,[12],122% (inactive) and 75.7% (inactive)
same,viability,[12],119% and 100%
same,nuclear beta-catenin stimulation,[1]; at 10 µM,0.4% (inactive)
same,nuclear beta-catenin stimulation,"[1]; stimulation, at 2 µM",-0.6%
same,insulin secretion stimulation,[2],6.1% (inactive)
same,viability decrease,[3],-9.5% (inactive)
same,tube area decrease,[4],19.3% (active)
same,GLP1 secretion stimulation,[5],0.8% (inactive)
same,inhibition of viability,[6],6.8% (inactive)
same,viability decrease (inhibition),[7],-6.9% (inactive)
same,viability decrease (inhibition),[8],6.8% (inactive)
same,remaining activity,[9],89% (inactive)
same,fold change,[10]; [18],0.989 (inactive) and 0.971 (inactive) and 0.881 (inactive)
same,fold change,[10]; [19],0.662 and 1.03 and 1.37
same,cell count,[10]; [20],9050 and 9640 and 10200
same,cell count,[10]; [21],9150 and 9920 and 11500
same,z-score,[13]; [22],0.167 (inactive) and 0.0526 (inactive)
same,z-score,[13]; [23],-0.0474 and -0.355
same,z-score,[11],0.63 (inactive) and 0.485 (inactive)
Cc1ccc(=O)n(-c2ccccc2)c1,nuclear beta-catenin stimulation,[1]; at 10 µM,2.8% (inactive)
same,nuclear beta-catenin stimulation,"[1]; stimulation, at 2 µM",0.6%
same,insulin secretion stimulation,[2],-1.2% (inactive)
same,viability decrease,[3],-0.3% (inactive)
same,tube area decrease,[4],13.3% (inactive)
same,GLP1 secretion stimulation,[5],-2% (inactive)
same,inhibition of viability,[6],-4.6% (inactive)
same,viability decrease (inhibition),[7],39.2% (inactive)
same,viability decrease (inhibition),[8],12.8% (inactive)
same,remaining activity,[9],120% (inactive)
same,fold change,[10]; [18],1.05 (inactive) and 0.91 (inactive) and 0.937 (inactive)
same,fold change,[10]; [19],1.33 and 1.82 and 0.797
same,cell count,[10]; [20],11000 and 8480 and 9430
same,cell count,[10]; [21],10500 and 9310 and 10100
same,z-score,[13]; [22],-0.113 (inactive)
same,z-score,[13]; [23],-0.414
same,z-score,[11],0.38 (inactive) and -0.08 (inactive)
CC[C@]1(O)C[C@H]2CN(CCc3c([nH]c4ccccc34)[C@@](C(=O)OC)(c3cc4c(cc3OC)N(C=O)[C@H]3[C@@](O)(C(=O)OC)[C@H](OC(C)=O)[C@]5(CC)C=CCN6CC[C@]43[C@@H]65)C2)C1,parasite load remaining,[12],14.9% (inactive)
same,viability,[12],84%
same,nuclear beta-catenin stimulation,[1]; at 10 µM,44% (active)
same,nuclear beta-catenin stimulation,"[1]; stimulation, at 2 µM",76%
same,insulin secretion stimulation,[2],-1.1% (inactive)
same,viability decrease,[3],98.6% (active)
same,tube area decrease,[4],109% (active)
same,GLP1 secretion stimulation,[5],4.5% (inactive)
same,inhibition of viability,[6],67% (active)
same,viability decrease (inhibition),[7],56% (active)
same,viability decrease (inhibition),[8],59.1% (active)
same,remaining activity,[9],121% (inactive)
same,AC50,[14],29.5 nM (active)
same,AC50,[15],5.26 nM (active)
same,IC50,[16],235 nM (active)
same,fold change,[10]; [18],0.912 (inactive) and 1.12 (inactive)
same,fold change,[10]; [19],1.85 and 0.866
same,cell count,[10]; [20],1380 and 1910
same,cell count,[10]; [21],1510 and 1710
same,z-score,[13]; [22],-2.16 (inactive)
same,z-score,[13]; [23],1.73
same,remaining NAD,[17],10 nM (inactive)
same,z-score,[11],-0.515 (inactive) and -1.81 (inactive)
c1cc(CN2CCCCC2)cc(OCCCNc2nc3ccccc3s2)c1,nuclear beta-catenin stimulation,[1]; at 10 µM,3.6% (inactive)
same,nuclear beta-catenin stimulation,"[1]; stimulation, at 2 µM",0.7%
same,insulin secretion stimulation,[2],32.8% (active)
same,viability decrease,[3],29.5% (inactive)
same,tube area decrease,[4],22.6% (inactive)
same,GLP1 secretion stimulation,[5],0.5% (inactive)
same,inhibition of viability,[6],53.3% (active)
same,viability decrease (inhibition),[7],-462% (inactive)
same,viability decrease (inhibition),[8],58.6% (active)
same,remaining activity,[9],120% (inactive)
same,fold change,[10]; [18],1.11 (inactive) and 0.901 (inactive)
same,fold change,[10]; [19],0.913 and 0.9
same,cell count,[10]; [20],7430 and 7110
same,cell count,[10]; [21],6660 and 7890
same,z-score,[11],-1.34 (inactive) and -0.8 (inactive)
CC1(C)Oc2ccc(C#N)cc2[C@@H](N2CCCC2=O)[C@@H]1O,nuclear beta-catenin stimulation,[1]; at 10 µM,0.9% (inactive)
same,nuclear beta-catenin stimulation,"[1]; stimulation, at 2 µM",0.1%
same,insulin secretion stimulation,[2],0.4% (inactive)
same,viability decrease,[3],-2.5% (inactive)
same,tube area decrease,[4],-8.1% (inactive)
same,GLP1 secretion stimulation,[5],3.2% (inactive)
same,inhibition of viability,[6],17.9% (inactive)
same,viability decrease (inhibition),[7],-2.4% (inactive)
same,viability decrease (inhibition),[8],5.4% (inactive)
same,remaining activity,[9],118% (inactive)
same,fold change,[10]; [18],0.905 (inactive)
same,fold change,[10]; [19],1.17
same,cell count,[10]; [20],9250
same,cell count,[10]; [21],10200
same,z-score,[11],0.27 (inactive)
CC#C[C@]1(O)CC[C@H]2[C@@H]3CCC4=CC(=O)CCC4=C3[C@@H](c3ccc(N(C)C)cc3)C[C@@]21C,nuclear beta-catenin stimulation,[1]; at 10 µM,9.1% (inactive)
same,nuclear beta-catenin stimulation,"[1]; stimulation, at 2 µM",4%
same,insulin secretion stimulation,[2],1% (inactive)
same,viability decrease,[3],94.5% (active)
same,tube area decrease,[4],16.1% (inactive)
same,GLP1 secretion stimulation,[5],-3.8% (inactive)
same,inhibition of viability,[6],84.3% (active)
same,viability decrease (inhibition),[7],102% (active)
same,viability decrease (inhibition),[8],98.6% (active)
same,remaining activity,[9],115% (inactive)
same,AC50,[15],235 nM (active)
same,outcome,[16],inactive
same,z-score,[13]; [22],1.08 (inactive) and 0.356 (inactive)
same,z-score,[13]; [23],0.475 and 1.05
same,remaining NAD,[17],10 nM (inactive)
same,z-score,[11],0.48 (inactive) and -0.34 (inactive) and 0.325 (inactive)
